Assay outcomes from PubChem BioAssay.
Only some compounds are listed: those with a hit (about 3.5% of all), similar ones and a draw of the others.
FBW7 activator = human FBW7 E3 ligase activation, primary screen. Q969H0. AlphaScreen FBW7–phospho-cyclin E peptide binding, activator screen. normalized activity (activation), % at 26.1 µM. actives 0.13% (n = 650,000); in the data active = normalized activity above about 1.9%;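 note: purified mutant Fbw7 with reduced substrate affinity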
Target sequence (Q969H0 whole entry, looked up): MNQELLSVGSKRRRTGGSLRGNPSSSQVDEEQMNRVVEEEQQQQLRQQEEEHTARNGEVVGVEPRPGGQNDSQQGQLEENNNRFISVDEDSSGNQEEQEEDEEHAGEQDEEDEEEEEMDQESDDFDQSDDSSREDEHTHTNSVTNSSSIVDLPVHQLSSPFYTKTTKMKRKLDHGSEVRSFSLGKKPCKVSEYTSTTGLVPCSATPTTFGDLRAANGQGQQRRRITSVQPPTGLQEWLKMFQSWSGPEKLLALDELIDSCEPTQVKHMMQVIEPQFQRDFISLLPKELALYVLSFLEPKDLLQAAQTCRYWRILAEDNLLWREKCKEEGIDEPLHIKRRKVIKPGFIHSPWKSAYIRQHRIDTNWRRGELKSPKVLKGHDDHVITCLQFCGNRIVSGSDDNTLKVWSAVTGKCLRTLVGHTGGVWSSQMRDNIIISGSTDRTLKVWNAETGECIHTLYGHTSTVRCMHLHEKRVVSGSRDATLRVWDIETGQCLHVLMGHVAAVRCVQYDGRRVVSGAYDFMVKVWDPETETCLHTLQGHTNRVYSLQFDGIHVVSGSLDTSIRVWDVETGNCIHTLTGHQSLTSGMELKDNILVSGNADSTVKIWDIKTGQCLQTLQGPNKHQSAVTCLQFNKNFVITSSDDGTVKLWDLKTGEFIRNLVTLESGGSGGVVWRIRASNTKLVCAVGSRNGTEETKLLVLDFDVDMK
MITF inh = human MITF inhibition, primary screen; O75030; AlphaScreen MITF homodimerization, bead proximity signal; inhibition, % at 2.6 µM; actives 0.91% (n = 650,000); AID 1259374; in the data active = inhibition above about 50%;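 note: 0% = vehicle wells with protein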
TEAD-YAP inh = TEAD-YAP interaction inhibition | HEK-TIYL cells, TEAD-Gal4/YAP UAS-luciferase luminescence | inhibition, % at 9.12 µM | actives 1.4% (n = 640,000); in the data active = inhibition above about 32%;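 note: 0% = median of test compound wells and 100% = reference inhibitor wells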
GPR151 ag = activators of human GPR151; Q8TDV0; PathHunter beta-arrestin GPR151 cells, luminescence; activation, % at 11.2 µM; actives 1% (n = 650,000); AID 1508602; in the data active = activation above about 4.9%;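 note: 0% = median of compound wells and 100% = cells with positive control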
Active calls of the source: *.

SMILES | FBW7 activator | MITF inh | TEAD-YAP inh | GPR151 ag
Cc1ccc2c(c1)Cc1nc3ccccc3nc1-2 | 0.1 | -1.1 | 64.5* | -9.8
CC(C)(C)NC(=O)Cn1nc2c3ccccc3nc(C(C)(C)C)n2c1=O | -0.1 | -7.0 | -8.2 | 1.0
O=C1NC(=O)N(c2cccc(Cl)c2)C(=O)/C1=C/c1ccc([N+](=O)[O-])o1 | -0.2 | 75.2* | 7.1 | 0.2
Cc1ccc(CN2CCC3(CC2)CC3C(=O)NCc2cccnc2)cc1C (centres undefined) | -0.1 | -4.9 | 2.0 | 0.6
CCCCCc1nnc(NC(=O)Cc2ccc(OC)c(OC)c2)s1 | 0.0 | -1.2 | 5.7 | -0.9
c1ccc(Nc2ncnc3nc(-c4ccc(N5CCOCC5)nc4)[nH]c23)cc1 | 0.3 | 25.6 | 53.6* | 1.9
CCNc1c(NS(=O)(=O)c2ccc(C)cc2C)c(=O)oc2ccccc12 | -0.1 | -4.8 | -9.8 | 0.8
CN1CCN(S(=O)(=O)c2cc([N+](=O)[O-])ccc2N/N=C/c2ccccc2)CC1 | 0.7 | -8.9 | -5.0 | 1.1
Cc1cc(C)n(-c2cc(N/N=C/c3ccccc3O)ncn2)n1 | -0.5 | 10.0 | 58.9* | 0.4
CS(=O)(=O)c1cccc(-c2ccnc(Nc3ccc(-n4cnc(N5CCC(O)CC5)n4)cc3)n2)c1 | -0.1 | 4.5 | 41.7* | -0.6
COCc1oc2ccc(NS(=O)(=O)c3ccc(C)cc3)cc2c1C(=O)OC | -0.1 | -7.0 | 55.0* | -1.2
CCn1c2ccccc2n2c(=O)n(Cc3ccccn3)nc12 | -0.1 | 2.6 | -14.7 | -0.8
CN(C)c1ccc(N2C(N)=NC(N)=NC2(C)C)cc1 | -0.1 | -12.1 | 7.6 | -1.1
CCN(CC)c1ccc(N=Cc2c(O)[nH]c(=S)[nH]c2=O)cc1 | -0.1 | 50.7* | 5.6 | -1.2
O=C1CCCN1CCn1cnc2c(NCCc3ccc(O)cc3)nc(N3CCN(c4ccccn4)CC3)nc21 | -0.1 | 4.6 | 36.1* | -0.4
O=[N+]([O-])c1nn(-c2ccc3c(c2)OCCO3)n(O)c1=Nc1ccccc1 | -0.3 | 0.0 | 88.8* | -1.2
Cc1noc(C2CN(C(=O)c3ccc(Cn4ccnc4)cc3)C2)n1 | -0.1 | 0.3 | 1.1 | 2.9
Oc1ccccc1/C=N\Nc1nc2ccccc2o1 | -0.2 | 22.2 | 51.6* | -2.7
COc1cccc(NC(=O)CSc2nc3cc4c(cc3cc2C#N)OCCO4)c1 | 0.1 | -2.9 | 45.1* | 0.1
O=C1N(c2ccccc2)C[C@@H]2C[C@@H](c3cc4ccccc4o3)N3CCC[C@@]123 | 0.1 | 1.4 | 64.5* | -0.9
COc1cc(/C=C2/C(=O)N(C)c3ccccc32)cc(OC)c1O | 0.1 | 19.4 | 40.7* | 0.2
O=C1NC(=O)C(=Cc2cc(Br)c(I)o2)C(=O)N1 | -0.6 | 58.6* | 1.9 | -1.1
O=C(O)CCC(C(=O)O)N1C(=O)/C(=C/c2ccccc2)SC1=S (centres undefined) | 0.1 | 2.9 | 6.0 | -1.8
COc1ccc(-c2cncc3ccc(C(=O)NCc4cnc(C)cn4)nc23)cc1 | -0.1 | 2.9 | 70.3* | 0.0
O=C(Oc1cccc(NC(=O)c2ccccc2Cl)c1)c1cccc(S(=O)(=O)N2CCCCC2)c1 | 0.0 | -6.4 | 54.1* | 2.7
SMILES | FBW7 activator | MITF inh | TEAD-YAP inh | GPR151 ag
Cc1cc(-c2nnc(CCC(=O)N3CC[C@@H]4CCCC[C@H]4C3)o2)no1 | 0.1 | 7.1 | -6.1 | -0.4
O=C(Cc1ccc2c(c1)OCCCO2)c1ccc(O)cc1O | 0.0 | 3.5 | 61.4* | 2.3
c1cncc(C(c2nnnn2C2CCCCC2)N2CCN3CCCC3C2)c1 (centres undefined) | -0.1 | 4.6 | -17.8 | -1.2
CCC(C)NC(=O)CSc1nc2cc3c(cc2cc1C#N)OCO3 (centres undefined) | 0.0 | 9.3 | 51.3* | -1.5
CCS(=O)(=O)C1=NN2C(=N)/C(=C\c3ccc(C)o3)C(=O)N=C2S1 | -0.1 | 0.5 | -4.8 | 1.8
NC(=O)c1sc2nc3cc4c(cc3cc2c1N)OCCO4 | 0.0 | 5.7 | 97.4* | -6.2
O=C(CCCSc1ccc(Cl)cc1)Nc1nc(-c2ccccn2)cs1 | -0.9 | 11.7 | 39.0* | 0.3
COc1cccc2cc(C(=O)Nc3ccc(CC(=O)O)cc3)c(=O)oc12 | -0.1 | -11.3 | 71.9* | -4.2
COc1cc(NS(=O)(=O)c2ccccc2)c(OC)cc1Cl | -0.1 | -4.0 | 2.6 | 1.1
CCc1ccccc1NC(=O)CSC1=C(C#N)C(c2ccc(C)o2)C2=C(CCCC2=O)N1 (centres undefined) | -0.1 | -2.6 | 55.2* | -1.1
CC(C)CC(NC(=O)c1ccccc1)C(=O)OCC(=O)c1ccccc1 (centres undefined) | 0.0 | -10.7 | -8.6 | 0.5
NC(=O)c1sc2nc3c(cc2c1N)CCCCC3 | 0.0 | 1.2 | 67.7* | -7.8
C/C=C/C(=O)NC(=S)NNC(=O)C(Oc1ccccc1)Oc1ccccc1 | -0.5 | 4.7 | 5.2 | -0.5
CC(=O)N1CCc2c(sc(NC(=O)CSc3ccccc3)c2C(N)=O)C1 | 0.0 | 13.1 | -4.7 | 4.0
COc1cccc(N2C(=O)/C(=C\c3ccc(OC)cc3OC)C(=O)NC2=S)c1 | -0.1 | 15.8 | -3.6 | -1.9
COc1ccc(S(=O)(=O)N2CCN(c3cc(-n4cccn4)ncn3)CC2)cc1C | 0.1 | -15.3 | 33.1* | 2.9
COc1cc([N+](=O)[O-])ccc1NC(=O)c1ccc(C)c(Cl)c1 | 0.0 | -0.1 | -23.5 | 2.7
Cc1ccc2[nH]c3c(c2c1)CCCC3NCc1ccc(Cl)cc1 (centres undefined) | -0.1 | 10.8 | 43.2* | 1.0
COc1cc(/C=C2\NC(=O)N(Cc3ccc(Cl)cc3)C2=O)cc(OC)c1O | -0.4 | -11.8 | -6.2 | -2.0
CC(=O)NC(c1cccs1)c1ccc2cccnc2c1O (centres undefined) | -0.2 | 70.0* | 91.5* | -2.2
Cc1ccc(C)c(Cc2c(C)nc3nc(SCc4c(F)cccc4Cl)nn3c2C)c1 | 0.2 | 0.6 | 3.0 | 1.1
O=C1CCCN1CCCNc1nc(-c2cccs2)nc2c1ncn2-c1ccsc1 | 0.1 | 13.6 | 54.8* | -0.5
CC1C(=O)N2CCCc3cc(NC(=O)Cc4ccc(Cl)cc4)cc1c32 (centres undefined) | -0.1 | -10.4 | 3.4 | 1.6
CCN(CC)C(=O)C1CCCN(c2nc3ncnc(Nc4ccc(N5CCOCC5)cc4)c3[nH]2)C1 (centres undefined) | -0.2 | -4.1 | 43.8* | -3.3
COc1ccc(S(=O)(=O)N(CC(=O)N2CCOCC2)Cc2ccccc2)cc1C | -0.1 | -23.8 | 3.5 | 0.7
SMILES | FBW7 activator | MITF inh | TEAD-YAP inh | GPR151 ag
O=C(CN1CCCC1)Nc1ccccc1 | 0.6 | 11.1 | -14.3 | 3.5
CC1CCCCN1C(=O)c1ccc(S(=O)(=O)c2cccc(Cl)c2)c([N+](=O)[O-])c1 (centres undefined) | 0.1 | 2.8 | 37.7* | -0.4
CC/C(C)=N\NC(=O)c1cc(-c2ccccc2)nc2ccccc12 | -0.1 | -9.7 | -13.0 | 2.1
CC1=C(C(=O)OCCOc2ccccc2)C(c2ccccc2[N+](=O)[O-])NC(=O)N1 (centres undefined) | -0.2 | 3.3 | 6.8 | 0.7
CCN(CC)C(=O)c1ccc2nc(NC(=O)c3cccs3)sc2c1 | 0.0 | -6.1 | 87.6* | -9.8
COc1ccccc1NC(c1cccnc1)c1ccc2cccnc2c1O (centres undefined) | -2.0 | 76.3* | 3.3 | -0.5
